# Assay results from ChEMBL document CHEMBL3988442, “University of Dundee, Small-Polar-MMV Screening Library” (2021).
# Hit rate of the full screen: of about 69,000 compounds, about 1,000 (1.4%) showed an effect of 50% or more. Only a selection was taken, and strong results are over-represented in it overall.
# System: Leishmania donovani
# Assay: Leishmania intramacrophage assay
# Format: functional, organism-based
# Design: scale not given: in the data most compounds retested in dose-response had high values
structure (smiles),measurement,setting,value
CN(C)C(=O)COCC1CN(Cc2ccoc2)Cc2ncn(C)c21.O=C(O)C(F)(F)F.O=C(O)C(F)(F)F (centres undefined),Percent Effect,"30.3 µM, […]",13.81%
O=C(NCC(F)(F)C(F)F)c1cccnc1,Percent Effect,"30.3 µM, […]",3.821%
O=C(NCC(F)(F)F)c1ccncc1,Percent Effect,"30.3 µM, […]",80.67%
O=C(NCC(F)(F)C(F)F)c1ccncc1,Percent Effect,"30.3 µM, […]",-13.6%
CCC(C)N(Cc1cccnc1)Cc1cc2c(cc1OC)OCO2 (centres undefined),Percent Effect,"30.3 µM, […]",16.2%
CCC(C)N(Cc1cccnc1)Cc1ccc2c(c1)OCCO2 (centres undefined),Percent Effect,"30.3 µM, […]",27.15%
CCC(C)N(Cc1cccnc1)Cc1cc2c(cc1Cl)OCO2 (centres undefined),Percent Effect,"30.3 µM, […]",69.06%
CC(C)CN1C(=O)CC(N2CCN(c3ccc(F)cc3)CC2)C1=O (centres undefined),Percent Effect,"30.3 µM, […]",-25.93%
CC(C)NC(=O)c1nc(Cn2c(C(F)(F)F)nc3ccccc32)no1,Percent Effect,"30.3 µM, […]",55.95%
CC(C)NC(=O)c1nc(Cn2c(C(F)F)nc3ccccc32)no1,Percent Effect,"30.3 µM, […]",-22.55%
O=C(NC1CC1)c1nc(Cn2c(C(F)F)nc3ccccc32)no1,Percent Effect,"30.3 µM, […]",-15.36%
CCc1nnc2n1CCN(CC(O)c1ccc3c(c1)OCCO3)C2 (centres undefined),Percent Effect,30 µM,-7.197%
CC(C)(C)OC(=O)N1CCN(S(C)(=O)=O)C2(CCCCC2)C1,Percent Effect,"30.3 µM, […]",27.8%
CC(C)(C)OC(=O)N1CCN(S(=O)(=O)CCCC#N)C2(CCCCC2)C1,Percent Effect,"30.3 µM, […]",52.1%
CN(C)S(=O)(=O)N1CCN(C(=O)OC(C)(C)C)CC12CCCCC2,Percent Effect,"30.3 µM, […]",5.768%
CN1CCN(CC2(O)CCCN(S(=O)(=O)c3cn[nH]c3)CC2)CC1 (centres undefined),Percent Effect,"30.3 µM, […]",4.995%
Cc1ccc(CN2CCN(Cc3nccn3C)[C@H]3CS(=O)(=O)C[C@H]32)o1,Percent Effect,"30.3 µM, […]",16.96%
CCn1cc(N2Cc3nc(N4CCOCC4)ncc3C2=O)cn1,Percent Effect,"30 µM, 30.03 µM",-6.754%
Cn1cc(N2Cc3nc(N4CCOCC4)ncc3C2=O)cn1,Percent Effect,"30.3 µM, […]",59.37%
CC(C)n1cc(N2Cc3nc(N4CCOCC4)ncc3C2=O)cn1,Percent Effect,"30.3 µM, […]",32.93%
CN(C)Cc1ccc(C(N)=O)cc1NC(=O)c1cccc(C#N)c1,Percent Effect,"30.3 µM, […]",0.5381%
CC(=O)N1CCC(Cc2cccc(-c3ccnn3C)n2)CC1,Percent Effect,"30.3 µM, […]",7.143%
CN(CCNC(=O)Nc1cnn(C)c1)Cc1ccc(F)cc1,Percent Effect,"30.3 µM, […]",-44.73%
CN(CCNC(=O)Nc1nccs1)Cc1ccc(F)cc1,Percent Effect,"30.3 µM, […]",53.32%
CN(CCNC(=O)Nc1ccn(C)n1)Cc1ccc(F)cc1,Percent Effect,"30.3 µM, […]",-20.54%
CCSCc1cccc(NC2CCN(C)C2=O)c1 (centres undefined),Percent Effect,"30.3 µM, […]",-1.156%
COCCCN(C)c1cc(C(F)(F)F)nc(-c2cccnc2)n1,Percent Effect,"30.3 µM, […]",1.301%
Cl.c1ccc(-c2ccc(C3CNCCO3)nc2)cc1 (centres undefined),Percent Effect,"30 µM, 30.03 µM",21.61%
CCNC(=O)N(Cc1ccoc1)C1CCCCC1,Percent Effect,"30.3 µM, […]",-8.85%
